Assay results taken from PubChem BioAssay (NCATS).
Several values for one entry are separate records, joined by “and”; a condition that tells them apart may be missing. Equal values may be shown once. Values without a mark were called inactive. Records with an inconclusive call do not appear. Activity calls are given as the source filed them. Calls follow the shape of the dose curve; as a rule, active = well fitted curve in the direction sought with a large enough effect; inconclusive = small, poorly fitted or top-dose-only effect, or another doubt; inactive = no such curve, though single readings can be large; an effect the other way counts as inactive or inconclusive.

molecular target: Cytochrome P450 3A4 (Homo sapiens) (UniProt P08684); experiment: qHTS Assay for Activators of Cytochrome P450 3A4 (AID 885); details: recombinant CYP3A4, Luciferin-PPXE luminescence, 60 min; series mostly up to 57.1 µM; activity change, positive = activation: at the top concentration; also: nearly all actives have a fitted effect of over 65% in size
Sequence (P08684 whole entry, looked up): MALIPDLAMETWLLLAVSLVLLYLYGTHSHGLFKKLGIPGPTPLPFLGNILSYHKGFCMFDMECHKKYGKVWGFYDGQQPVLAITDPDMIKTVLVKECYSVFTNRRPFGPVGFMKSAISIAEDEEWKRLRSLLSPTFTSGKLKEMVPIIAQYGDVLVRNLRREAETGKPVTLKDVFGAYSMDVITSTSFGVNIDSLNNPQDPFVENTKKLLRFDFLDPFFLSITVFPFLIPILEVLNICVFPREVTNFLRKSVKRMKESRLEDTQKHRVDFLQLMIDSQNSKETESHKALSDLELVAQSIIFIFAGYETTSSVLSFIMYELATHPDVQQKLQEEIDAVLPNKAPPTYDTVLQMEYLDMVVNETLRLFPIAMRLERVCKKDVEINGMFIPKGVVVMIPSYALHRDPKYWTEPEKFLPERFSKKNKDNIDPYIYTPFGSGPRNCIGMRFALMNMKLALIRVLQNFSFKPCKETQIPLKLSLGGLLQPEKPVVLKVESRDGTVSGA
Outline: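 Quantitative HTS format: compounds preincubated with 20nM human CYP3A4 and Luciferin-PPXE substrate at KM, reaction started by NADPH regeneration, stopped after 60 min, luciferase luminescence read 20 min later.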

Compound | activity change, positive = activation
CC1CCC2C(=O)OC(CO)CN2C1c1ccc(Br)cc1 (centres undefined) | -46.2% [at 11.4 µM]
CC1CCC2C(=O)N3C(CCC(C)C3c3ccccc3Br)C(=O)N2C1c1ccc(C#CCN(C)C)cc1 (centres undefined) | -38.2% [at 11.4 µM]
CC(=O)OC[C@@H]1O[C@H](C/C=N\OCC[C@H]2C=C[C@H](OC(C)=O)[C@@H](COC(C)=O)O2)C=C[C@@H]1OC(C)=O | -31% [at 11.4 µM]
COc1ccc(OC2C(O)COC2/C=C/c2ccccc2)cc1 (centres undefined) | -47.5% [at 11.4 µM] and -40.4% [at 11.4 µM]
C=CCc1cccc(C2C(C)CCC3C(=O)N4C(CCC(C)C4c4cccc(CC=C)c4)C(=O)N32)c1 (centres undefined) | -58.4% [at 11.4 µM]
CCN1C(=O)[C@H]2[C@H]3[C@H](O)[C@H](O)C/C(=N/O[C@@H](C)c4cn([C@H](CO)Cc5ccccc5)nn4)[C@@H]3CC[C@@H]2C1=O | -35.2% [at 11.4 µM] and -33% [at 11.4 µM]
CC(C)c1c(O)ccc2c1CCC1C(C)(C)CCC[C@@]21C (some centres undefined) | -42.3%
COc1ccc(-c2coc3c(OC)c(OC)cc(O)c3c2=O)cc1 | -50.7%
CCCCCCCC#Cc1ccccc1C(NC(=O)OC)C(C(=O)OC)C(=O)OC (centres undefined) | -56.4% [at 11.4 µM]
COC(=O)C/C=C\[C@@H](C)[C@@H](/C=N\OC[C@@H](O)[C@H]1O[C@H]2OC(C)(C)O[C@H]2[C@@H]1O)OC | -43.3% [at 11.4 µM]
CC1CCC2C(=O)OC(CN3C(=O)c4ccccc4C3=O)CN2C1c1ccc(Br)cc1 (centres undefined) | -55.7% [at 11.4 µM]
COC(=O)[C@@H]1CC[C@H](C)[C@@H](c2ccc(C)cc2)N1C(=O)c1ccc(/C=N\OC[C@@H]2O[C@H](c3ccccc3)C=C[C@@H]2Oc2ccc(OC)cc2)cc1 | -30% [at 11.4 µM]
C#CCCCCCCCCCCCC(O)CC(O)COC(C)=O (centres undefined) | -61.4%
CO[C@H]1COC(=O)C/C=C\[C@@H](C)COC(=O)[C@@H](OCc2ccccc2)/C=C\[C@@H]1C | -63.8% [at 11.4 µM]
CC1CCC2C(=O)N3C(CCC(C)[C@H]3c3ccccc3Br)C(=O)N2C1c1ccccc1Br (some centres undefined) | -55.3% [at 11.4 µM]
O=C1[C@@H]2[C@H]3[C@H](O)[C@H](O)C/C(=N/OC[C@@H](O)COCc4ccco4)[C@@H]3CC[C@H]2C(=O)N1c1ccc(F)cc1F | -48.8% [at 11.4 µM]
CCOC(=O)OCC1OC(C#Cc2ccc(Br)cc2)C=CC1OC(=O)OCC (centres undefined) | -52.5% [at 11.4 µM]
CCC12C=C(/C=C/c3ccccc3)C(CC)(C1)C(c1ccccc1)CC2=O (centres undefined) | -32.8% [at 11.4 µM]
CC(=O)OC[C@@H]1O[C@@H](O/N=C2/C[C@@H](O)[C@@H](O)[C@@H]3[C@@H]4C(=O)N(c5cccc(Oc6ccccc6)c5)C(=O)[C@H]4CC[C@H]23)[C@H](OC(C)=O)[C@H](OC(C)=O)[C@@H]1OC(C)=O | -36.6% [at 11.4 µM]
COC(=O)NC(/C(C(=O)OC)=C(\C)NCc1ccccc1)c1ccc2ccccc2c1 (centres undefined) | -55.9% [at 11.4 µM]
C[C@@H]1/C=C\CC(=O)OC[C@H]2O[C@@H](C=C[C@@H]2O)[C@H](C)/C=C\CC(=O)OC1 | -35.6% [at 11.4 µM]
CC(C)=CCC/C(C)=C/CO/N=C1/[C@H]2O[C@@H]2[C@@H](O)[C@H]2[C@H]1CCn1c(=O)n(Cc3cc4c(cc3Cl)OCO4)c(=O)n12 | -56.5% [at 11.4 µM]
CC/C=C\CC[C@H](OC(=O)c1ccc(Br)cc1)C1=CCCCC1=O | -40.7% [at 11.4 µM]
CCC[C@@H]1C[C@@]1(CCC)C(NC(=O)OCc1ccccc1)c1ccc(-c2ccccc2)cc1 (some centres undefined) | -59.3%
CC(C)CO/N=C1/C[C@@H](O)[C@@H](O)[C@@H]2[C@@H]3C(=O)N(Cc4ccc5c(c4)OCO5)C(=O)[C@H]3CC[C@H]12 | -96.6% [at 11.4 µM]
C=CC[C@@H]1C=C[C@@H](O/N=C\C[C@@H]2C=C[C@H](OC(C)=O)[C@H](COC(C)=O)O2)[C@@H](CO)O1 | -49.3% [at 11.4 µM]
O=C1[C@@H]2[C@H]3[C@H](O)[C@H](O)C/C(=N/OC[C@@H](O)COCc4ccco4)[C@H]3CC[C@H]2C(=O)N1c1ccc(F)cc1F | -44.4% [at 11.4 µM]
COc1c(CC(=O)c2cc3c(cc2O)OC(C)(C)C(O)C3)ccc2c1C=CC(C)(C)O2 (centres undefined) | -48.1%

molecular target: Cytochrome P450 2D6 (Homo sapiens) (UniProt P10635); experiment: qHTS Assay for Inhibitors and Substrates of Cytochrome P450 2D6 (AID 891); details: recombinant CYP2D6, luciferin-ME EGE luminescence; series mostly up to 11.4 µM; activity change, negative = inhibition: at the top concentration; also: nearly all actives have a fitted effect of over 60% in size; also: potency is read from the fitted curve at half-maximal effect;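 as to activity change, negative = inhibition: luciferin methyl ether substrate demethylated by CYP2D6 with NADPH regeneration; % is scaled to controls: 0 for no effect and ±100 for the full control effect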
Sequence (P10635 whole entry, looked up): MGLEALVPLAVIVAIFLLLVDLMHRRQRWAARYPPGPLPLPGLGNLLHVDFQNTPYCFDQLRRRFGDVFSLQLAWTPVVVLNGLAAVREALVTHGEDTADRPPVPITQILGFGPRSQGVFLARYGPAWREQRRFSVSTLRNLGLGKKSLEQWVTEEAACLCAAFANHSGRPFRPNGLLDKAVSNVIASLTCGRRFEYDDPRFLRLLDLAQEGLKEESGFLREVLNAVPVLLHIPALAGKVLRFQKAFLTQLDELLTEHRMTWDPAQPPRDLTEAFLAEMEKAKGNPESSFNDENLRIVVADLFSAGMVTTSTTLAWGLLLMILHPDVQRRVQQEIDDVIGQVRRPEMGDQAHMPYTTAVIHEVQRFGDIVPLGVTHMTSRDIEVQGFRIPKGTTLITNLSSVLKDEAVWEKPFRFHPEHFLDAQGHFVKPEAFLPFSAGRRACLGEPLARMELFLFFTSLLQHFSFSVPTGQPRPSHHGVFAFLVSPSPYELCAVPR
Outline: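 Human CYP2D6 (5 nM) with 30 uM Luciferin-ME EGE (at Km) in 100 mM KPO4, compound preincubated 10 min, then NADPH regeneration system for 60 min at room temperature. Luciferin read by luminescence; normalized to 1.43 uM quinidine.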

Compound | activity change, negative = inhibition [%] | Potency
C/C=C/OC(=O)NC(c1ccccc1)[C@]1(C(C)=O)CCCC1=O (some centres undefined) | -9.24 | 
COc1ccc(OC)c(-c2ccccc2/C=N/NS(=O)(=O)c2ccc(C)cc2)c1 | -3.85 | 
COC(=O)C(/C=C/C(C)Cc1cc(Br)cc(OCc2ccccc2)c1OC)OCc1ccccc1 (centres undefined) | -12.8 | 
CC1CCC2C(=O)N3C(CCC(C)[C@H]3c3cccc(N4CCCC4=O)c3)C(=O)N2C1c1cccc(N2CCCC2=O)c1 (some centres undefined) | -0.327 | 
C[C@@H]1/C=C\CC(=O)OC[C@H](C)C(=O)N[C@@H](Cc2ccccc2)C(=O)OC1 | 21.4 | 
CC1CCC2C(=O)OC(CO)CN2C1c1ccc(Br)cc1 (centres undefined) | 1.85 | 
CC1CCC2C(=O)N3C(CCC(C)C3c3ccccc3Br)C(=O)N2C1c1ccc(C#CCN(C)C)cc1 (centres undefined) | -10.3 | 
COc1ccc(OC2C(O)COC2/C=C/c2ccccc2)cc1 (centres undefined) |  | inactive
CCCCCCCC#Cc1ccccc1C(NC(=O)OC)C(C(=O)OC)C(=O)OC (centres undefined) | 10.8 | 
COC(=O)C/C=C\[C@@H](C)[C@@H](/C=N\OC[C@@H](O)[C@H]1O[C@H]2OC(C)(C)O[C@H]2[C@@H]1O)OC | 24.6 | 
CC1CCC2C(=O)N3C(CCC(C)[C@H]3c3ccccc3Br)C(=O)N2C1c1ccccc1Br (some centres undefined) |  | 3.16 µM (active)
CCOC(=O)OCC1OC(C#Cc2ccc(Br)cc2)C=CC1OC(=O)OCC (centres undefined) | -25.6 | 
CCC12C=C(/C=C/c3ccccc3)C(CC)(C1)C(c1ccccc1)CC2=O (centres undefined) | -6.62 | 
COC(=O)NC(/C(C(=O)OC)=C(\C)NCc1ccccc1)c1ccc2ccccc2c1 (centres undefined) |  | 2 µM (active)
C[C@@H]1/C=C\CC(=O)OC[C@H]2O[C@@H](C=C[C@@H]2O)[C@H](C)/C=C\CC(=O)OC1 | 21.7 | 
CCC[C@@H]1C[C@@]1(CCC)C(NC(=O)OCc1ccccc1)c1ccc(-c2ccccc2)cc1 (some centres undefined) |  | 7.94 µM (active)
